The list is not random: actives were taken first. Their share in the collection is about 21%.
Pf growth 96h = inhibits malaria parasite growth, 96 h; hit rate 6.9% among 320,000; P. falciparum luciferase reporter growth, 96 h; AID 504834; Potency, µM (series often up to 28.7 µM), usual class: inhibitors
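Two parasite generations (96 h, 37 C, 5% CO2) of compound exposure in infected erythrocytes (0.05% parasitemia, 2% hematocrit). Luciferase-reporter P. falciparum; decreased luminescence indicates inhibited growth, aimed at apicoplast-acting delayed death.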
CHX counter = affects cycloheximide protein synthesis inhibition readout, counter-screen; cell reporter, cycloheximide protein synthesis inhibition counterscreen; max response, %; hit rate 12% among 300,000; in the data active means max response mostly above about 13%, no sharp cut-off; inactive means mostly below about 14%; further: read at 38.3 µM for the half of the compounds with a filed dose
FBPA Giardia inh = Giardia lamblia aldolase inhibition; A8B2U2; purified Giardia FBPA; Potency, µM (titrated, usually from 59.6 µM), most hits filed as inhibitors; hit rate 0.71% among 290,000; AID 2451; further: nearly all actives have a fitted effect of over 55% in size
Target sequence (A8B2U2 whole entry, looked up): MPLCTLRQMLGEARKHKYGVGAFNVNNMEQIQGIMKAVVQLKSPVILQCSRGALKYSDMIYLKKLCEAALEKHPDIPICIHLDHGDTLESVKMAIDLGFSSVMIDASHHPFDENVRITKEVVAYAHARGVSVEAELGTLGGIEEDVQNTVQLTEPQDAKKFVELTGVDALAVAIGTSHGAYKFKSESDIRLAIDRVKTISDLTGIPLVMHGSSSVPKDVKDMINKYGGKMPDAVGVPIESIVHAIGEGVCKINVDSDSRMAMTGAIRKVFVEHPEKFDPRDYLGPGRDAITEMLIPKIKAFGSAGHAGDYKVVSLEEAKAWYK
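Giardia FBPA (40 nM reagent) was preincubated 10 min at RT with compound (up to 57.5 uM final), then substrate plus GAPDH/TPI/NAD/arsenate coupling system with diaphorase/resazurin was added; resorufin fluorescence (525/598 nm) was read after 20 min.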
NS1 inh = inhibitors of influenza NS1 protein function; hit rate 0.4% among 270,000; AID 2326; Potency, µM (series often up to 46.1 µM); calls by dose curve; further: actives are rising curves; nearly all actives have a fitted effect of over 50% in size
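Recovery from NS1-induced slow growth read by OD600 in budding yeast switched to galactose assay medium (pH 6.0, -URA) at 1:100 dilution. Compound 23 nl per well; the matching strain lacking NS1 serves as control.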
Shiga toxin inh = blocks Shiga toxin action in Vero cells; AID 2315; Vero cells, Shiga toxin protein synthesis inhibition reporter; hit rate 9.2% among 290,000; inhibition, % at 38.7 µM; in the data active means inhibition mostly above about 28%, no sharp cut-off; inactive means mostly below about 43%
Pf growth 48h = inhibits P. falciparum growth in the first generation, 48 h. P. falciparum luciferase growth in erythrocytes, 48 h. Potency, µM (titrated, usually from 28.7 µM), most hits filed as inhibitors. hit rate 5.9% among 310,000. AID 504832
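First compound was added to culture medium, then infected red cells at 0.1% parasitemia and 2% hematocrit (final). After incubation at 37 C under 5% CO2, luciferase detection reagent was dispensed and light output recorded.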
Numbers stand for hits; n = inactive; u = inconclusive; x = no result given; [ ] = another dose, or the depositor's remark. Unless noted, the call rests on the fitted dose curve; in most records, active means well fitted curve in the direction sought with a large enough effect; inconclusive means small, poorly fitted or top-dose-only effect, or another doubt; inactive means no such curve, though single readings can be large; an effect the other way counts as inactive or inconclusive.

SMILES | Pf growth 96h | CHX counter | FBPA Giardia inh | NS1 inh | Shiga toxin inh | Pf growth 48h
CCSc1nnc(NC(=O)CN2C(=O)N(C)C3(CCCCC3)C2=O)s1 | n | x | x | x | x | n
Cc1cc(C)c(C#N)c(SCC(=O)C2CC2)n1 | n | 24.0 | n | n | 43.2 | n
Cn1c(CNc2ccc(Cl)cc2)nc2ccccc21 | u | 30.6 | n | n | 110.1 | n
CN(CCO)c1c2c(nc3cc(-c4cccc(F)c4)nn13)CCCC2 | u | 42 | n | n | n | n
COc1ccccc1N/N=C1\COC(C)(C)CC1=O | n | 34.0 | n | n | 137.5 | n
CCOC(=O)N/C(N)=N/c1nc2ccccc2s1 | n | 34 | n | n | 66 | n
Cc1cc(C)c(C#N)c(SCC(=O)c2cccs2)n1 | x | 19.4 | n | n | 61.3 | n
Cc1cccc(-c2noc(CCC(=O)NCc3ccccc3)n2)c1 | u | n | n | n | n | n
COc1ccc(N(C)C(=O)Nc2ccc3nsnc3c2)cc1 | n | n | n | n | n | n
Cc1cccc(C(=O)Nc2sc(-c3ccccc3)cc2C(=O)O)c1 | n | 46 | n | n | 127 | n
CCOc1ccc(C(=O)NNC(=O)CN2C(=O)NC3(CCCC3)C2=O)cc1 | n | x | x | x | x | n
COC(=O)Cc1ccc2c3ccccc3n(C)c2c1 | n | 25 | n | n | n | n
N=c1oc2ccccc2cc1-c1nc2ccccc2c(=O)[nH]1 | n | n | n | n | 60 | x
COc1ccccc1NC(=O)CSc1nc(=O)n(CCN2CCOCC2)c2c1CCC2 | n | x | x | x | x | n
Cc1nn(C)c(C)c1NS(=O)(=O)c1ccccc1Cl | n | x | x | x | x | n
Cc1ccc(S(=O)(=O)/N=C(\N)Nc2nc(C)c3ccccc3n2)cc1 | n | 21 | n | n | n | n
O=C(CCc1nnc(COc2ccccc2)o1)NCc1ccccc1 | u | n | n | n | n | n
O=C(COc1ccccc1Cl)Nc1ccccc1C(=O)Nc1cccc(C(=O)O)c1 | n | 40 | x | n | n | n
Cc1cccc(C(=O)OCC(=O)NCCNC(=O)COC(=O)c2cccc(C)c2C)c1C | u | n | x | n | n | n
Cc1ccc(/C=C/C(=O)c2c(C)cc(C)[nH]c2=O)cc1 | u | n | n | n | n | u
Cc1ccsc1C(=O)OCc1csc(-c2ccccc2)n1 | x | 25.8 | n | n | 102.3 | n
C[C@]12C=CC(=O)C=C1CC[C@@H]1[C@H]3C[C@@H](O)[C@](O)(C(=O)CO)[C@@]3(C)C[C@H](O)[C@]12F | x | x | n | x | x | x
CCOc1ccc(-c2csc(/C(C#N)=C\c3ccc(O)c([N+](=O)[O-])c3)n2)cc1 | 5.2µM | n | n | n | n | u
O=C(Nc1ccc(Cl)cc1)N(Cc1nc2ccccc2c(=O)[nH]1)Cc1cccs1 | 3.3µM | n | n | n | n | 15µM
O=C(CCCn1c(SCC(=O)NC2CCCCC2)nc2ccccc2c1=O)NCC1CCCO1 (configuration not stated) | 12µM | n | n | n | n | u
SMILES | Pf growth 96h | CHX counter | FBPA Giardia inh | NS1 inh | Shiga toxin inh | Pf growth 48h
c1ccc(Nc2c3c(nc4ncnn24)CCC3)cc1 | 12µM | n | n | n | n | n
O=C(COC(=O)CNC(=O)c1ccc(-c2ccccc2)cc1)NCc1ccco1 | n | n | n | x | n | n
COc1ccc(Nc2ncnc3sccc23)cc1 | n | 31 | n | n | 72 | n
COC(=O)C(c1ccc(OC)c(OC)c1)C1c2ccccc2C=C(C)N1C(=O)OC (configuration not stated) | x | x | n | x | x | x
CCOC(=O)N1CCN(C(=O)c2cc3ccc(OC)cc3[nH]2)CC1 | n | n | n | n | n | n
O=C(O)CCc1ccc(-c2cccs2)n1NC(=O)c1ccc(Cl)cc1 | n | n | n | u | n | n
Cc1ccc(NC(=O)CN(C)C(=O)c2ccccc2Sc2ccccc2C#N)cc1 | n | x | x | x | x | n
O=C(Cn1ccsc1=NC(=O)c1ccco1)c1ccccc1 | n | 24 | n | n | n | n
COc1ccc(OC)c(CN2CCN(C(=O)c3cc4ccccc4cc3O)CC2)c1 | 2.3µM | n | n | n | n | 4.7µM
Cc1nc(-c2ccccn2)nc(SCC(=O)N2CCOCC2)c1Cl | n | n | n | u | n | n
O=C(CSc1nc(-c2ccc(Cl)cc2)cs1)Nc1cccc([N+](=O)[O-])c1 | u | 38 | n | n | 54 | n
COc1ccc(C(=O)COC(=O)c2ccc(NC(C)=O)cc2)cc1[N+](=O)[O-] | u | n | n | n | n | n
Cc1cc([N+](=O)[O-])ccc1NC(=O)CSc1nncn1-c1cccnc1 | n | n | n | n | n | n
COc1ccc(C)cc1N(C(=O)c1ccc(C#N)cc1)C1=NC(C)(C)CS1 | n | n | n | n | n | n
C=Cc1ccc(Cn2c(C(=O)O)c(CNCc3ccccc3)c3ccc(C)cc32)cc1 | x | n | x | x | n | x
CCOc1cc(NC(=O)C2CC2)c(OCC)cc1NC(=O)c1ccccc1OCC | n | n | n | n | n | 5.9µM
O=C(CCNC(=O)c1ccc(Cl)cc1)Nc1ccncc1 | n | x | x | x | x | n
COc1ccc(N(CC(=O)NCCc2cccc(C)c2)S(=O)(=O)c2c(C)noc2C)cc1 | 2.6µM | n | x | n | n | u
CCC(=O)N1CCc2cc(OC)c(OC)cc2C1COc1ccc(F)cc1 (configuration not stated) | n | n | n | n | n | n
O=C(O)CC(Cc1ccccc1)c1ccc2c(c1)OCO2 (configuration not stated) | n | n | n | n | n | n
CCOC(=O)c1c(C)n(Cc2ccccc2)c2ccc(O)cc12 | n | n | n | n | n | n
COc1ccc(CCC(=O)OCC(=O)N2CCN(S(=O)(=O)c3ccc(C)cc3C)CC2)cc1 | n | x | x | x | x | n
c1ccc2c(COn3nnc4ccccc43)cccc2c1 | n | 54.4 | n | n | 87.4 | x
COc1cc(NCc2ccc3nc(N)nc(N)c3c2C)cc(OC)c1OC | 0.0048µM | n | 5.6µM | x | n | 0.006µM
Cc1ccnc(NC(=O)Cn2cc([N+](=O)[O-])cn2)c1 | n | 43 | n | x | 89 | n
SMILES | Pf growth 96h | CHX counter | FBPA Giardia inh | NS1 inh | Shiga toxin inh | Pf growth 48h
O=C(NCc1ccncc1)C(=O)N/N=C/c1ccccc1OCc1ccccc1 | n | n | n | x | n | n
CCCc1nc2oc3c(NCCCN(C)C)ncnc3c2c2c1CCCC2 | 13µM | n | n | n | n | 9.3µM
O=c1c2cc(N3CCOCC3)ccc2[nH]c(=S)n1CCCN1CCN(c2ccccc2F)CC1 | n | n | n | n | n | n
CCN(CC)S(=O)(=O)c1ccc(N2CCc3cc(OC)c(OC)cc3C2)nc1 | u | n | n | n | n | u
OC(Cn1nnc2ccccc21)Cn1c(C(F)(F)F)nc2ccccc21 (configuration not stated) | u | n | n | n | n | n
COc1cccc2cc(C(=O)NNC(=O)c3ccc(Br)cc3)c(=O)oc12 | u | n | n | x | n | n
